Experimental findings from PubChem BioAssay (NCI) are described below.

Compounds without any hit were thinned out: in the full panel of roughly 79,000, 15% have a hit. Values without a mark were called inactive. Activity calls are given as the source filed them. Cut-off read from the data, not from the text of the source: active = growth inhibition above about 70%; inactive = the rest.

The first experiment is described as follows: NCI Yeast Anticancer Drug Screen. Data for the sgs1 mgt1 strain (AID 161).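 Note: 0% = growth of cultures given vehicle only.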 The conditions noted are these: S. cerevisiae sgs1 mgt1 strain, at 5.0 µM (retest, dose inferred, filed as 0.5), active compounds read high. The method, then:
Growth inhibition of yeast strains with defined genetic alterations is measured as a screen for potential anti-cancer activity. Selected strains with alterations in DNA damage repair or cell cycle control were exposed to compounds and growth inhibition was measured relative to vehicle treated controls. The strain used in this assay is sgs1 mgt1
`O=[As]c1ccc(O)c(O)c1` (configuration not stated): the growth inhibition is -4%. As to `CCOC(=O)CNC(=O)C1C2c3ccccc3C(c3ccccc32)C1C(=O)O` (configuration not stated), the growth inhibition was 0%. `CC12CCC3C(CCC4Cc5nc6nnnn6cc5CC43C)C1CCC2O` (configuration not stated): the growth inhibition was 14%. On to `CC12C(=O)C=CCC1=CCC1C2CCC2(O)C(=O)OC3(C)C4CC5(C)C(COC16OC23C5C6=O)C(=O)O4` (configuration not stated), for which the growth inhibition is 19%. The same measure, in the same setting: next, `COc1cc(/C=C\[N+](=O)[O-])ccc1O`: 34%; `O=C(O)C1CC2c3ccccc3C1([N+](=O)[O-])c1ccccc12` (configuration not stated): 0%. Consider `Sc1ccccc1.[Ag]`, for which the growth inhibition is 49%.

As to `CCOc1c(Br)cc(/C=C(\C)[N+](=O)[O-])cc1OC`, the growth inhibition was 6%. As to `O=C(CBr)Nc1ccccc1`, the growth inhibition is 36%. `CC[PH+](CC)CC.[Cl][Au]`: the growth inhibition was 97% (active).

Still in this experiment, the particulars now being: S. cerevisiae sgs1 mgt1 strain, at 50.0 µM (retest, dose inferred, filed as 5.0), active compounds read high.
For the compound `O=[As]c1ccc(O)c(O)c1` (configuration not stated), the growth inhibition was 99% (active). In the case of `CCOC(=O)CNC(=O)C1C2c3ccccc3C(c3ccccc32)C1C(=O)O` (configuration not stated), the growth inhibition was 39%.

With `CC12CCC3C(CCC4Cc5nc6nnnn6cc5CC43C)C1CCC2O` (configuration not stated), the growth inhibition was 85% (active). With `CC12C(=O)C=CCC1=CCC1C2CCC2(O)C(=O)OC3(C)C4CC5(C)C(COC16OC23C5C6=O)C(=O)O4` (configuration not stated), the growth inhibition was 31%. For the compound `COc1cc(/C=C\[N+](=O)[O-])ccc1O`, the growth inhibition is 99% (active). Take `O=C(O)C1CC2c3ccccc3C1([N+](=O)[O-])c1ccccc12` (configuration not stated): the growth inhibition was 7%. Take `Sc1ccccc1.[Ag]`: the growth inhibition was 98% (active). On to `CCOc1c(Br)cc(/C=C(\C)[N+](=O)[O-])cc1OC`, for which the growth inhibition is 9%. For `O=C(CBr)Nc1ccccc1`, the growth inhibition was 99% (active). The same measure, in the same setting: under `CC[PH+](CC)CC.[Cl][Au]` stands 98% (active).

The experiment is the same for the next values; noted with them: S. cerevisiae sgs1 mgt1 strain, at 50.0 µM, active compounds read high.
On to `NCCC1CCc2[nH]c3ccccc3c2C1` (configuration not stated), for which the growth inhibition was -0.5%. The same measure, in the same setting: next, `CNC(Cc1ccccc1)c1cccc(O)c1` (configuration not stated): -1.3%; `O=[As]c1ccc(O)c(O)c1` (configuration not stated): 99.5% (active); `O=C1OP2(c3ccccc3)(OC(=O)c3ccccc32)c2ccccc21`: 20.4%. As to `O=C(Oc1ccc(S(=O)(=O)F)cc1Cl)c1ccccc1Cl`, the growth inhibition was 99.5% (active). On the same count and under the same terms, under `CCOC(=O)CNC(=O)C1C2c3ccccc3C(c3ccccc32)C1C(=O)O` (configuration not stated) stands 96% (active); under `CC12CCC3C(CCC4Cc5nc6nnnn6cc5CC43C)C1CCC2O` (configuration not stated), 51%. As to `C[N+](C)(C)CC1CCCCC1=O` (configuration not stated), the growth inhibition is 17.9%.

With `O=C(Nc1ccc(N(CCCl)CCCl)cc1)Oc1ccc(C(=O)O)cc1`, the growth inhibition was 10.1%. Turning to `O=NN1CCOCC1`, the growth inhibition was 14.8%. Consider `CC12C(=O)C=CCC1=CCC1C2CCC2(O)C(=O)OC3(C)C4CC5(C)C(COC16OC23C5C6=O)C(=O)O4` (configuration not stated), for which the growth inhibition was 54.4%. As to `Cc1ccccc1[N+](=O)[O-]`, the growth inhibition was 2.5%. Take `O.[Co].[NH2-].[NH2-].[NH2-].[NH2-].[NH2-]`: the growth inhibition was 36.2%. On to `COc1cc(/C=C\[N+](=O)[O-])ccc1O`, for which the growth inhibition was 99.5% (active). `O=C(O)C1CC2c3ccccc3C1([N+](=O)[O-])c1ccccc12` (configuration not stated): the growth inhibition was 31.1%.

For `COP(=O)(NC(C)=O)OC`, the growth inhibition was -4.5%. Consider `Sc1ccccc1.[Ag]`, for which the growth inhibition is 99% (active). As for `CCOc1c(Br)cc(/C=C(\C)[N+](=O)[O-])cc1OC`, the growth inhibition was 87.3% (active).

Turning to `O=C(CBr)Nc1ccccc1`, the growth inhibition was 98.4% (active). Turning to `CN(C)CCc1ccc(Cl)cc1Cl`, the growth inhibition is -2.5%. Same read-out and setting: next, `O=[N+]([O-])c1ccc(CCl)cc1`: 10.7%; `CC[PH+](CC)CC.[Cl][Au]`: 91.3% (active).
